According to publication PMC4336329 (PLoS ONE, 2015):
Screen size: about 310,000 compounds; about 14,000 (4.5%) showed an effect of 50% or more. The effect is printed as a negative number. For the sample, strong results were picked, then their nearest neighbours and some compounds at random.

molecular target: human ether-à-go-go-related gene (hERG) potassium channel (human, UniProt Q12809); assay: primary screen, population patch clamp on CHO cells stably expressing hERG; higher = less effect of the substance
Sequence (Q12809 whole entry, looked up): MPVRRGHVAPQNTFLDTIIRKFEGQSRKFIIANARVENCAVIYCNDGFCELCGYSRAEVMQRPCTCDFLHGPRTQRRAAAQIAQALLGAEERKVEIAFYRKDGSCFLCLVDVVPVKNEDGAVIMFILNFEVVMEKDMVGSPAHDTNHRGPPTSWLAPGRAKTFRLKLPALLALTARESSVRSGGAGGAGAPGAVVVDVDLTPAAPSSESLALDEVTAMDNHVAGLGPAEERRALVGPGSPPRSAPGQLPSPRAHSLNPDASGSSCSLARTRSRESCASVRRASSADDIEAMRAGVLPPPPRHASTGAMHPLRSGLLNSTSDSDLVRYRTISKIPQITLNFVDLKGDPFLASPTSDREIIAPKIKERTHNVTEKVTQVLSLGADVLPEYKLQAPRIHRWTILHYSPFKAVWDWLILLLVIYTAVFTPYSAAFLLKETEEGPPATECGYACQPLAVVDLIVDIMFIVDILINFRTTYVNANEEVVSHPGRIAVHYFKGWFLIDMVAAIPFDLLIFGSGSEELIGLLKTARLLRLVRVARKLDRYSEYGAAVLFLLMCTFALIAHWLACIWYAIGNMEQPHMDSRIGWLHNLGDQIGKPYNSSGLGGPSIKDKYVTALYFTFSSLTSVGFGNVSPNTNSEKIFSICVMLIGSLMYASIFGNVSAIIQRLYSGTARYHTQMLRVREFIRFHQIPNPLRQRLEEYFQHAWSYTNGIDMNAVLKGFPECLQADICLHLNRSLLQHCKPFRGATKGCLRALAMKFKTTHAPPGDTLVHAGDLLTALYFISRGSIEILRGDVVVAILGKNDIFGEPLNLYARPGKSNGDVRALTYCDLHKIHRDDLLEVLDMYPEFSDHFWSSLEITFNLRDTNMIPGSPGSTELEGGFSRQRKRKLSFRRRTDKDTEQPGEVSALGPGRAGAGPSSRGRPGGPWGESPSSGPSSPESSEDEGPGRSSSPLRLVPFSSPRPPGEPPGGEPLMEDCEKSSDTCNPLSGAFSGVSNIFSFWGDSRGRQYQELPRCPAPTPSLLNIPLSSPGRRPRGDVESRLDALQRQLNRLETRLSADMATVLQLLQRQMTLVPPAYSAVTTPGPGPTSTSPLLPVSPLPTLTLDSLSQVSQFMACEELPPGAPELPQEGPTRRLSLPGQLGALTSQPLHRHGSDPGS
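Further: peak tail current of the secondary pulse compared with the same well before compound.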

SMILES	hERG current change (%, negative = inhibition) at 10uM
CC(=O)c1ccc(N2CCN(C(=O)c3cn(Cc4ccccc4)nc3-c3cccnc3)CC2)c(F)c1	-50.2%
O=C(CN1C(=O)S/C(=C\c2ccccc2F)C1=O)NCCCn1ccnc1	-9.34%
CN(Cc1cccs1)C(=O)c1cccc(S(=O)(=O)N2CCCCCC2)c1	-59.9%
Cc1cc2nccc(-c3ccccn3)n2n1	28.3%
O=C(Nc1ccc2nc3ccccc3nc2c1)c1ccc(Br)cc1	17.9%
Nc1ncnc(Nc2cccc(C(F)(F)F)c2)n1	-5.45%
Cc1ccc(N(Cc2ccco2)C(=O)c2cccc(S(=O)(=O)N(C)C)c2)cc1	-21.5%
CN1CCN(CC(O)COc2ccc(Cl)cc2)CC1.Cl (stereo not drawn)	-12.5%
CC1CCN(C(=O)N2c3ccccc3Sc3ccccc32)CC1	-5.69%
O=[N+]([O-])c1c(Nc2ccc(O)cc2)cc(Cl)c2nonc12	-26.1%
Cc1ccc(-c2[nH]nc3c2C(c2ccsc2)C(C#N)=C(N)O3)cc1 (stereo not drawn)	-18.9%
O=C(Nc1cccc(S(=O)(=O)N2CCOCC2)c1)C1=NN(c2ccccc2)C(=O)CC1	-42.9%
CN(C)CCN(C(=O)c1ccc2c(c1)CCCC2)c1nc2cc3c(cc2s1)OCCO3.Cl	5.76%
O=C(Nc1ccccn1)c1ccc(Cl)c(S(=O)(=O)N2CCCCCC2)c1	-32.7%
COc1cc(/C(C)=N/N2CCN(c3ccccc3OC)CC2)ccc1O	-9.07%
CCOc1ccc(NC(=O)Nc2cc(C(=O)O)ccc2N2CC3CC(C2)c2cccc(=O)n2C3)cc1 (stereo not drawn)	12.4%
COc1ccc(C(=O)NC2CC2)cc1OC1CCN(Cc2ccc(Cl)cc2)CC1	-78.8%
O=C(CN(Cc1ccco1)C(=O)c1cc(=O)[nH]c2ccccc12)Nc1ccccc1C(F)(F)F	-12%
CC1CCCC(N2CCN(C(=O)c3cccc(F)c3)CC2)C1.O=C(O)C(=O)O (stereo not drawn)	-6.93%
Cc1cc(N2CC34C=CC(O3)C(C(=O)O)C4C2=O)no1 (stereo not drawn)	2.22%
COc1ccc(-c2csc(N(CCCN(C)C)C(=O)c3ccc(F)cc3)n2)cc1.Cl	-58.1%
COc1ccc(F)cc1C(=O)C1CCCN(C(=O)CSc2ccccn2)C1 (stereo not drawn)	-7.26%

SMILES	hERG current change (%, negative = inhibition) at 10uM
COc1ccc(N2CCN(C(=O)C(NC(=O)c3c(F)cccc3F)C(C)C)CC2)cc1 (stereo not drawn)	10.5%
CC(C)(C)c1ccc(OCCC(=O)OCC(=O)Nc2cccnc2Cl)cc1	-2.33%
COc1cc2c(C(=O)OCCN(C)C)c(CSc3ccccc3)n(C)c2cc1Br	5.67%
CCOC(=O)c1[nH]cnc1C(=O)Nc1cccc(OC)c1	2.14%
O=C(CN1CCC(NC(=O)Cc2ccccc2)CC1)Nc1ccccc1Br	-29.2%
COc1ccc(/C(C)=N\n2cnnc2)cc1	6.86%
CC(C)c1cccc(OCCN2CCCC2)c1	5.18%
N#Cc1ccccc1Cn1cc(C(=O)c2ccccc2F)c2ccccc21	4.67%
CN1CCN(c2cc(N3CCc4ccccc4C3)c(F)cc2[N+](=O)[O-])CC1	-44.2%
Cc1ccc(S(=O)(=O)N2CCN(S(=O)(=O)N3CCCCCC3)CC2)cc1	20.4%
Cc1c(CC(=O)N[C@H](C(=O)O)C(C)C)c(=O)oc2cc3c(cc12)CCC(C)(C)O3	23.1%
COc1cccc2cc(C(=O)NC(C)c3ccccc3)c(=O)oc12 (stereo not drawn)	16.3%
CCN1CCN(CCOc2ccc(Cl)cc2)CC1.O=C(O)C(=O)O	-34.3%
COc1ccc(NC(=O)n2ncc3cc(Cl)ccc32)cc1OC	21.3%
O=C(Cc1cc(=O)[nH][nH]1)N/N=C/C=C/c1ccccc1	8.93%
O=C(CNC(=S)N(CCCN1CCOCC1)Cc1cccs1)NCc1ccccc1Cl	-54.2%
CCOC(=O)C1CCN(c2ncnc3c2cnn3C)CC1	6.3%
COc1ccc(N2CCN(C(CNS(=O)(=O)c3ccccc3)c3ccccc3)CC2)cc1 (stereo not drawn)	-22.5%
Clc1ccc(CN2CCc3c([nH]c4ccccc34)C2)cc1Cl	-28.2%
O=C(c1cc(-c2ccncc2)nc2ccc(Cl)cc12)N1CCN(Cc2ccc3c(c2)OCO3)CC1	-46.7%
Cc1ccc(C)n1-c1cccc(S(=O)(=O)N2CCOCC2)c1	7.55%
Cc1ccc(NNC(=O)C(O)(c2cccc(C(F)(F)F)c2)c2cccc(C(F)(F)F)c2)cc1	-7.55%

SMILES	hERG current change (%, negative = inhibition) at 10uM
CCOc1ccc(NC(=O)c2c(NC(=O)CNCCN3CCOCC3)sc3c2CCC3)cc1	-69.3%
CCC(CC)C(=O)N1CCN(Cc2nc3ccccc3c(=O)[nH]2)CC1	-11.3%
O=C(NCCCN1CCOCC1)c1cc(-c2ccc(Br)cc2)on1	-58.6%
CC(=O)N1N=C(c2cccs2)CC1c1cccc([N+](=O)[O-])c1 (stereo not drawn)	-51.6%
COc1cccc(NC(=O)Cc2cccs2)c1	14.4%
CC(C)(C)SCCNC(=O)CSCc1ccc([N+](=O)[O-])cc1	-63.1%
Br.CCCCCCCCCCCCn1ccc(=N)cc1	-60.2%
Cc1c(C)n(C)c2ccc(C(=O)NCCCN3CCCC3)cc12	-23.8%
Cc1ccc(-n2ncc(C(=O)Nc3ccc(Cl)cc3)c2C2CCNCC2)cc1C.Cl	-71.7%
O=C1S/C(=C\c2ccccn2)C(=O)N1Cc1ccccc1F	9.45%
CC(C)Cc1nnc(NC(=O)CN2C(=O)NC3(CC(C)CC(C)(C)C3)C2=O)s1 (stereo not drawn)	-20.5%
Nc1nnc(SCC(=O)NNC(=O)c2ccc(Cl)cc2)s1	-0.0303%
O=C(CSc1n[nH]c(-c2ccncc2)n1)NCCc1ccccc1	13.2%
COc1cccc(-c2nnc(SCC(=O)Nc3ccc(OC)c(OC)c3)n2N)c1	14.3%
CSCCC(NC(=O)c1ccc(Cl)cc1Cl)C(=O)NCc1ccccn1 (stereo not drawn)	-8.59%
Cc1ccc(C(=O)c2ccccc2C(=O)OCC(=O)NCCc2ccccc2)cc1	-52.5%
O=C(CCNS(=O)(=O)c1cccc2nsnc12)NC1CCCc2ccccc21 (stereo not drawn)	9.49%
CCN(CC)P(=O)(Nc1ccc([N+](=O)[O-])cc1)c1c(C)nn(CCC#N)c1NC(=O)c1ccc(Cl)cc1 (stereo not drawn)	-56.9%
Cn1cc(-c2ccccc2C(N)=O)c(=O)c2ccccc21	5.37%
CSc1nc(C)cc(Oc2ccc(OCCOc3ccccc3)nn2)n1	-23.2%
CC(C)c1cccc(OCCCCN(C)C)c1.O=C(O)C(=O)O	-14.1%
CCOC(=O)N1CCN(C(=O)c2oc(=O)c3ccccc3c2-c2ccc(C)cc2)CC1	-31.4%

SMILES	hERG current change (%, negative = inhibition) at 10uM
CC(C)=CCN1CCN(Cc2cn[nH]c2C2CCCCC2)CC1CCO (stereo not drawn)	0.0652%
Cc1ccccc1N1CCN(C(=O)CN2C(=O)c3ccccc3C2=O)CC1	-11.8%
COc1ccc(/C=C/CN2CCCC(C(=O)c3ccc(OC)c(F)c3)C2)cc1 (stereo not drawn)	-94.5%
COc1ccc(NC(=O)CC2C(=O)N(c3ccc(OC)cc3)C(=O)N2C(C)C)cc1 (stereo not drawn)	-5.34%
CN1CCN(c2ccc(NC(=S)NC(=O)c3cccc4c(Cl)cccc34)cc2)CC1	0.63%
Fc1ccc(-c2nnc3ccc(N4CCCC4)nn23)cc1	5.51%
Fc1ccc(-c2nc3c(-c4ccccc4)cnn3cc2CCN2CCOCC2)cc1	-15.2%
Cc1nn(C(=O)c2ccco2)c(C)c1CN1C(=O)c2ccccc2C1=O	-12.2%
CCN(CC)c1ccc(CNc2nc3ccccc3n2C)cc1	-49.7%
FC(F)(F)c1nnc2ccc(Sc3ccccn3)nn12	17.1%
N#CC1=C(N)OC(c2ccccc2)=C(C#N)C1c1ccc2c(c1)OCO2 (stereo not drawn)	14.3%
O=C(N/N=C/c1ccsc1)c1ccc2ccccc2n1	-2.2%
COc1ccccc1CN(C)S(=O)(=O)c1cccs1	4.72%
Cc1ccccc1/C=N\NC(=O)c1ccc(Cn2cccn2)o1	4.98%
COc1ccc(CCNC(=O)c2cc3c(=O)n4ccccc4nc3n(CCCN3CCOCC3)c2=N)cc1OC	-75.1%
CCn1cnc2sc(C(=O)Oc3cccc(C)c3)c(C)c2c1=O	19.9%
O=C(Nc1nccs1)C1CCN(S(=O)(=O)c2cccs2)CC1	-24.1%
CCN1CCCC1CN(Cc1cc2ccc(C)cc2[nH]c1=O)C(=S)Nc1ccc(OC)cc1OC (stereo not drawn)	-74.5%
CCCN1Cc2cccc(C(=O)Nc3ccc(CC)cc3)c2C1=O	8.1%
Cc1ccccc1Nc1nnc(SCC(=O)Nc2ccccc2[N+](=O)[O-])s1	3.5%
Cc1ccccc1N1CCN(C2CCCN(C(=O)c3cc(C(C)C)[nH]n3)C2)CC1 (stereo not drawn)	-61.2%
